Measured values reported in ChEMBL document CHEMBL3433997, “St. Jude Leishmania screening dataset” (2016).

Legend:
Format in all cases: functional
[1] = target: Solute carrier family 2, facilitated glucose transporter member 1 (Homo sapiens) (UniProt P11166); experiment: ST_JUDE_LEISH: Cytotoxicity at 2uM final concentration against transgenic Leishmania Mexicana promastigotes LmGLUT1 that are glucose transport deficient and complemented with the human glucose transporter GLUT1. Activity is measured by DNA content using SYBR green in vitro
Chain of Solute carrier family 2, facilitated glucose transporter member 1 (Homo sapiens) (P11166 whole entry): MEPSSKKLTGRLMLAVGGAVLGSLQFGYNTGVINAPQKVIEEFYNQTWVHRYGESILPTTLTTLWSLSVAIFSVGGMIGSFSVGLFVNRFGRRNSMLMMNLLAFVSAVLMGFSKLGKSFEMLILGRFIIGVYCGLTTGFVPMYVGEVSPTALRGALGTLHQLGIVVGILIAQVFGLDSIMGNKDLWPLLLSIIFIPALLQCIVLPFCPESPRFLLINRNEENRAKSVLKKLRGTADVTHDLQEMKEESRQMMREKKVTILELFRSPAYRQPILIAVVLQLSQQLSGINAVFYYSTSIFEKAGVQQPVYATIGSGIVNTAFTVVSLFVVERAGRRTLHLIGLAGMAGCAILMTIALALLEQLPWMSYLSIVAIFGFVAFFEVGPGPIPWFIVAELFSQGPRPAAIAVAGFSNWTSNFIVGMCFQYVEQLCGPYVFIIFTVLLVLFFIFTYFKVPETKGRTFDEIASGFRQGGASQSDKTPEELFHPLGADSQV

[2] = target: Hexose transporter 1 (Plasmodium falciparum) (UniProt O97467); experiment: ST_JUDE_LEISH: Cytotoxicity at 2uM final concentration against transgenic Leishmania Mexicana promastigotes LmPfHT that are glucose transport deficient and complemented with the Plasmodium falciparum hexose transporter. Activity is measured by DNA content using SYBR green in vitro
[3] = target: Glucose transporter (Leishmania mexicana) (UniProt O61059); experiment: ST_JUDE_LEISH: Cytotoxicity at 2uM final concentration against transgenic Leishmania Mexicana promastigotes LmGT2 that are glucose transport deficient and complemented with the L. Mexicana glucose transporter 2. Activity is measured by DNA content using SYBR green in vitro

## CCCN1CCN(c2ccc(NS(=O)(=O)c3ccc(C(=O)Nc4ccc(Cl)cc4)cc3)cc2)CC1
[1]
  inhibition: 0.49%
[2]
  inhibition: 0.84%
[3]
  inhibition: -2.28%

## COc1ccc2ccc(F)c(CC(=O)N3CCOC(CNCc4cccc(-c5ccsc5)n4)C3)c2n1 (stereo not drawn)
[1]
  inhibition: 6.96%
[2]
  inhibition: 6.66%
[3]
  inhibition: 4.23%

## O=C(/C=C/c1ccc(Cl)c(Cl)c1)NCCCCCN1CCCN(C(=O)Nc2ccc(Br)cc2)CC1
[1]
  inhibition: 10.6%
[2]
  inhibition: 10.3%
[3]
  inhibition: 10.2%

## O=C(c1ccc(Cl)cc1)C1CCCN(C2CCN(CCc3ccccc3)CC2)C1 (stereo not drawn)
[1]
  inhibition: 12.5%
[2]
  inhibition: 17.3%
[3]
  inhibition: 13.8%

## CN1CCC(NCCS(=O)(=O)c2cccc(Nc3ccc(-c4cccc(F)c4)cn3)c2)CC1
[1]
  inhibition: 0.4%
[2]
  inhibition: 0.91%
[3]
  inhibition: -0.71%

## CC1(C)N=C(N)N=C(N)N1c1ccc(I)cc1
[1]
  inhibition: 5.79%
[2]
  inhibition: 5.57%
[3]
  inhibition: 6.6%

## CN1CCCC(OC(=O)c2ccccc2)C1 (stereo not drawn)
[1]
  inhibition: 4.26%
[2]
  inhibition: 3.71%
[3]
  inhibition: 3.1%

## CCN(CC)C(=O)C1CCCN(c2cc(C)nc(Nc3ccc(Cl)cc3)n2)C1 (stereo not drawn)
[1]
  inhibition: 0.86%
[2]
  inhibition: 1.03%
[3]
  inhibition: 0.51%

## COC(=O)c1cc(OC2CCOC2=O)cc2c1OC(C)(C)O2 (stereo not drawn)
[1]
  inhibition: 10.9%
[2]
  inhibition: 12.7%
[3]
  inhibition: 8.43%

## CC(C)CNCc1cccc(-c2cccc(CN(CCCN3CCN(C)CC3)C(=O)Nc3ccccc3)c2)c1
[1]
  inhibition: 0.02%
[2]
  inhibition: -1.73%
[3]
  inhibition: 0.33%

## Cc1onc(-c2ccccc2)c1-c1nc(NCc2ccccc2Cl)no1
[1]
  inhibition: 2.36%
[2]
  inhibition: 2.64%
[3]
  inhibition: 1.32%

## CCCCc1ccc(C(=O)Nc2ccc3nc(N4CCN(CC)CC4)cc(C)c3c2)cc1
[1]
  inhibition: -2.18%
[2]
  inhibition: -0.16%
[3]
  inhibition: -1.24%

## CCCN(CCC)C(=O)c1cc(-c2cccc(C)c2)nc2ccccc12
[1]
  inhibition: 2.62%
[2]
  inhibition: 0.69%
[3]
  inhibition: -1.61%

## Cc1nn(-c2ccccc2)nc1C(=O)NC1CCN(CCNC(=O)c2ccc(Cl)c(Cl)c2)CC1
[1]
  inhibition: 0.92%
[2]
  inhibition: 2.53%
[3]
  inhibition: 1.85%

## COc1cccc(C(=O)Nc2ccc(-c3nc4ccccc4[nH]3)cc2)c1
[1]
  inhibition: 3.48%
[2]
  inhibition: 1.76%
[3]
  inhibition: 0.31%

## O=C1O[C@H](c2ccccc2)[C@H](c2ccccc2)N(C(=O)OCc2ccccc2)[C@H]1Cc1ccccc1C1CCCC1
[1]
  inhibition: 1.05%
[2]
  inhibition: 2.14%
[3]
  inhibition: 1.27%
